In the supplement of paper PMC10849652:
Targets with a hit are over-represented here; the source holds about 7,900 in all. About 0.6% of all pairs of compound and target were hits. Unmarked numbers belong to inactive results.

Assays:
Assay in all cases: log2 fold change, soluble protein after heating vs DMSO (PISA); higher = thermal stabilisation; K562 cells, 10 uM, 30 min; active = over 0.2 and 3.5 SD of the protein, either way, in both replicates (recomputed)
[1] = compound: COC1=CC=C(C=C1)CN2C=CC3=C2C=C(C=C3)C(=O)NO
Method in brief: (§1)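 Aliquots of K562 cells (2×10^6 cells/mL) treated with 10 μM compound for 30 min were heated for 3 min over 48°C-58°C. After pooling and extraction in PBS with 0.5% NP-40 at 4°C, soluble protein from a 21,000xg, 90 min spin was quantified by TMTpro 16plex LC-MS/MS with channel sums equalised. Thermal stability is expressed against control samples, from duplicates, as a log2 fold change.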

[2] = compound: CON(C)C(=O)N1N=C(c2cc(F)ccc2F)S[C@@]1(CCCN)c1ccccc1 [filanesib]
Method in brief: as §1

[3] = compound: CO[C@H]1C[C@@H]2CC[C@@H](C)[C@@](O)(O2)C(=O)C(=O)N2CCCC[C@H]2C(=O)O[C@H]([C@H](C)C[C@@H]2CC[C@H](n3cnnn3)[C@H](OC)C2)CC(=O)[C@H](C)/C=C(\C)[C@@H](O)[C@@H](OC)C(=O)[C@H](C)C[C@H](C)/C=C/C=C/C=C/1C [zotarolimus]
Method in brief: as §1

[4] = compound: COc1cc(C(=O)O)ccc1NC(=O)[C@@H]1N[C@@H](CC(C)(C)C)[C@](C#N)(c2ccc(Cl)cc2F)[C@H]1c1cccc(Cl)c1F [idasanutlin]
Method in brief: as §1

[5] = compound: COc1cc(Nc2ncc3c(n2)-c2ccc(Cl)cc2C(c2c(F)cccc2OC)=NC3)ccc1C(=O)O [alisertib]
Method in brief: as §1

[6] = compound: COc1cc2nc(-c3cc(F)ccc3O)nc(N[C@@H]3CNC[C@H]3C(C)(C)O)c2cc1OC
Method in brief: as §1

[7] = compound: COc1cc2ncnc(Nc3ccc(F)c(Cl)c3)c2cc1OCCCN1CCOCC1 [gefitinib]
Method in brief: as §1

[8] = compound: COc1cccc2cc(-c3nc([C@H]4CC[C@H](C(=O)O)CC4)n4ncnc(N)c34)[nH]c12
Method in brief: as §1

[9] = compound: CS(=O)(=O)CCNCc1ccc(-c2ccc3ncnc(Nc4ccc(OCc5cccc(F)c5)c(Cl)c4)c3c2)o1 [lapatinib]
Method in brief: as §1

[10] = compound: CS(=O)(=O)N1CCN(Cc2cc3nc(-c4cccc5[nH]ncc45)nc(N4CCOCC4)c3s2)CC1 [pictilisib]
Method in brief: as §1

Chain of UniProt Q86V48 (Q86V48 whole entry, looked up): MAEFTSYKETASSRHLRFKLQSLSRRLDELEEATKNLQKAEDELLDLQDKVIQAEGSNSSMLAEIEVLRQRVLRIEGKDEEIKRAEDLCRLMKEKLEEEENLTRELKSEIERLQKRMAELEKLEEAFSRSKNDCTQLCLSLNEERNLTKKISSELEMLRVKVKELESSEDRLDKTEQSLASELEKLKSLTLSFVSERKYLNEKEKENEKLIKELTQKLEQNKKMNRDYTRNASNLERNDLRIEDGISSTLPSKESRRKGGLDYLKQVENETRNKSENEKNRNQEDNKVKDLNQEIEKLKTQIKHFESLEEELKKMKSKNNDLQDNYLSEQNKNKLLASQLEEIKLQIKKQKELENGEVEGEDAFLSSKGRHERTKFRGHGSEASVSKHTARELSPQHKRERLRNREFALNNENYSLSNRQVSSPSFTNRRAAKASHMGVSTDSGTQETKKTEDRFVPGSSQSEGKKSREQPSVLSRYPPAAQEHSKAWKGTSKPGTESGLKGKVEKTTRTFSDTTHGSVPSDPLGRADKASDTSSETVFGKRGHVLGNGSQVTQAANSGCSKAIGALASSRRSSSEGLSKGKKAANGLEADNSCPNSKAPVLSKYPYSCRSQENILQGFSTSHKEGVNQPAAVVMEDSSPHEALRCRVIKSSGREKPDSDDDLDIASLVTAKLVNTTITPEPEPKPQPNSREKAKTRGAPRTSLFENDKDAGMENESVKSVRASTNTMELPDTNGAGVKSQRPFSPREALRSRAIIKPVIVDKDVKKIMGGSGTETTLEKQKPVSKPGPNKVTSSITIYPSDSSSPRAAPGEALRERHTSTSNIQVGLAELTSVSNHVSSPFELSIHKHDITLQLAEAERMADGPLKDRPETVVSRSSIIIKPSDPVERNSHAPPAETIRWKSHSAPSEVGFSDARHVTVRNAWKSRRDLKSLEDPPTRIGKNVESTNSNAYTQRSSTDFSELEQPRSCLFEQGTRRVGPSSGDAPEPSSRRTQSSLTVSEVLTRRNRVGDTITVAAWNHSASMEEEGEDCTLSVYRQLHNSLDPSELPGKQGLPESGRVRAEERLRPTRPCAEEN
Chain of UniProt P52732 (P52732 whole entry, looked up): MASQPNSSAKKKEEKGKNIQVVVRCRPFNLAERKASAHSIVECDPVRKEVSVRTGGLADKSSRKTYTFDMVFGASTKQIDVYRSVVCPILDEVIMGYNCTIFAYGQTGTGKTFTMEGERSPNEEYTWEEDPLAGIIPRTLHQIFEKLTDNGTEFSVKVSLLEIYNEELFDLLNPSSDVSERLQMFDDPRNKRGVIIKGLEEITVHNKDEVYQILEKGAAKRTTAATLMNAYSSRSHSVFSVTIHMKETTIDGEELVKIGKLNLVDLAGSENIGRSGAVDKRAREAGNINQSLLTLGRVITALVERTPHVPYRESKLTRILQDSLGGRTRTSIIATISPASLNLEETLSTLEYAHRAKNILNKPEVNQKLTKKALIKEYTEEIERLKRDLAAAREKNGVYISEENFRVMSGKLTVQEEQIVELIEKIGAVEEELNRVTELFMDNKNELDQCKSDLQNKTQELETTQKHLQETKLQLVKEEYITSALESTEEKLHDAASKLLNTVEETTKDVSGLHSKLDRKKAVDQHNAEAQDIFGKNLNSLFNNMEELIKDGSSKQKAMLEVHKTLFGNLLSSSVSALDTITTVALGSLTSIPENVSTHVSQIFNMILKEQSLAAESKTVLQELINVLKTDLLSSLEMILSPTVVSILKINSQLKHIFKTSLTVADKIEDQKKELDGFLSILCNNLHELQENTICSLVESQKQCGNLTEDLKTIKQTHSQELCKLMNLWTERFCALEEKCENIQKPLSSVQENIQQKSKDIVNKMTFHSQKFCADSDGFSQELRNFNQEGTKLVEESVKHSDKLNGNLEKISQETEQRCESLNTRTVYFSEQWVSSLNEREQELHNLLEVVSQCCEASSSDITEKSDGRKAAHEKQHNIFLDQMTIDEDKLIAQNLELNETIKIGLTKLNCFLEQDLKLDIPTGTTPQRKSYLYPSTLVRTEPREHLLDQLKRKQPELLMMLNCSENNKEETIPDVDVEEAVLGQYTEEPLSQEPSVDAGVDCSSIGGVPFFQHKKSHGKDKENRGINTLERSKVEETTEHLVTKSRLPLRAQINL
Chain of UniProt Q92604 (Q92604 whole entry, looked up): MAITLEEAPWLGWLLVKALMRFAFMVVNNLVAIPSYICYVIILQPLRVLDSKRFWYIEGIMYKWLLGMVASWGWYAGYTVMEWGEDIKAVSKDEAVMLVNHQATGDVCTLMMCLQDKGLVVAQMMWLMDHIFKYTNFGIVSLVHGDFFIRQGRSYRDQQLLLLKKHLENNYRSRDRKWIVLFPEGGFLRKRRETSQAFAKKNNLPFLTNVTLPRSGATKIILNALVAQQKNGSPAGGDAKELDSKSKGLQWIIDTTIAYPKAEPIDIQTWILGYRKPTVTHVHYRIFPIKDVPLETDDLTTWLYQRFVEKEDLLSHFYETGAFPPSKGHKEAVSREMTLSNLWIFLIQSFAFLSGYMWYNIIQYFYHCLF
Chain of UniProt O14880 (O14880 whole entry, looked up): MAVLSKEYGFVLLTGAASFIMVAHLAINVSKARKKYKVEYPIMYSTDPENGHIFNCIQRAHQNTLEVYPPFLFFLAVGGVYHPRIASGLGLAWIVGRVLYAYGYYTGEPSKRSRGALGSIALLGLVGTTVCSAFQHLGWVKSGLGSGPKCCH
Chain of UniProt O14733 (O14733 whole entry, looked up): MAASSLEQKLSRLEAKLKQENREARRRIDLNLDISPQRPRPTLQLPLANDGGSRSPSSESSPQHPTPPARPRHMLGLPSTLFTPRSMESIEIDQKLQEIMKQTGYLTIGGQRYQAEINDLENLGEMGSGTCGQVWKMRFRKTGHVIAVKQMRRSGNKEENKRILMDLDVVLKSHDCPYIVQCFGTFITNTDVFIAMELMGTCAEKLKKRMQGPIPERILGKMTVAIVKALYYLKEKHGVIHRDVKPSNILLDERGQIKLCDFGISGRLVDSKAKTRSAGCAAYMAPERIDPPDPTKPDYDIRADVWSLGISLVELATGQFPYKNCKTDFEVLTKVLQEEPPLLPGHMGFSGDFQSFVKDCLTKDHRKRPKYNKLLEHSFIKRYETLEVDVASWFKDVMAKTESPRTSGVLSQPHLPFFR
Chain of UniProt P27816 (P27816 whole entry, looked up): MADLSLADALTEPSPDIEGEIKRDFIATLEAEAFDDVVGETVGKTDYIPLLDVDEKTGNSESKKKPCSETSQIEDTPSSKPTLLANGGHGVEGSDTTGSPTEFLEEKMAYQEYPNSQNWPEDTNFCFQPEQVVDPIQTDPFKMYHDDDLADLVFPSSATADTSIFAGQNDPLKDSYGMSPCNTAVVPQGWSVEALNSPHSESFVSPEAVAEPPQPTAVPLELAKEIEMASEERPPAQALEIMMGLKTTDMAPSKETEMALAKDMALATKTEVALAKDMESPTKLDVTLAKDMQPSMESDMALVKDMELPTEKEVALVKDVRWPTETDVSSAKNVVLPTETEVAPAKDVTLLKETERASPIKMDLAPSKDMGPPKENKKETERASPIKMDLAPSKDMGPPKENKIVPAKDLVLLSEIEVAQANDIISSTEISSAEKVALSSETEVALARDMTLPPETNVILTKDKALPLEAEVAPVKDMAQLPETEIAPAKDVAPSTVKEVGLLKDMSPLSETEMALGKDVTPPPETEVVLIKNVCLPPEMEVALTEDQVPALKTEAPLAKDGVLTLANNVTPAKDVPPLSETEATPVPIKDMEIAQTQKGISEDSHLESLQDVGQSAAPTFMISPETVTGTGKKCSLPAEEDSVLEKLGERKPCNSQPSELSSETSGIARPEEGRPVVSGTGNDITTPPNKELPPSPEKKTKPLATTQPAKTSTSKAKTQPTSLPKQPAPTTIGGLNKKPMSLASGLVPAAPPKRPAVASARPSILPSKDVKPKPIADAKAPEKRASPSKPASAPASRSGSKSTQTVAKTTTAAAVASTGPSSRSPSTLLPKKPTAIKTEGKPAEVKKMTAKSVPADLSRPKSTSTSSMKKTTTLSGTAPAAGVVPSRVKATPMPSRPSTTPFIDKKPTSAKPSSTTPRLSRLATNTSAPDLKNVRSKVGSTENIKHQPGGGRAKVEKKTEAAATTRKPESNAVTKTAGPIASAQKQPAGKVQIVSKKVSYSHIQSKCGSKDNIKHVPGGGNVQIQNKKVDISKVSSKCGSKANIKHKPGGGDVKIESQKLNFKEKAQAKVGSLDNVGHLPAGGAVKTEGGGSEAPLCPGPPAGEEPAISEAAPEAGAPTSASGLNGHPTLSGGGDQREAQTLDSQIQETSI
Chain of UniProt Q13422 (Q13422 whole entry, looked up): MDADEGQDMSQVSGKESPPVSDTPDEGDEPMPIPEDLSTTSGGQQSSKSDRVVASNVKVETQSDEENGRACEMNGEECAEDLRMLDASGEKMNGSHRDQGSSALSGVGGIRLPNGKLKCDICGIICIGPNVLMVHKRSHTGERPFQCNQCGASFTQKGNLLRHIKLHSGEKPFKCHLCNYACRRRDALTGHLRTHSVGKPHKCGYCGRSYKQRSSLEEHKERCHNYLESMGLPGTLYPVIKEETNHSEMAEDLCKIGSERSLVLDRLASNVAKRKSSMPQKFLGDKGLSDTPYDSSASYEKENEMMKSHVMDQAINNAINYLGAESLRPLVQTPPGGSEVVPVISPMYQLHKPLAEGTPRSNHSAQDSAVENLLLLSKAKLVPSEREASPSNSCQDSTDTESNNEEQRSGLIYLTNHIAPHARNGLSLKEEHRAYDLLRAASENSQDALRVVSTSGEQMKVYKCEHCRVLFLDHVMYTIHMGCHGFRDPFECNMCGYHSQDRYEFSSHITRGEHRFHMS
Chain of UniProt P01116 (P01116 whole entry, looked up): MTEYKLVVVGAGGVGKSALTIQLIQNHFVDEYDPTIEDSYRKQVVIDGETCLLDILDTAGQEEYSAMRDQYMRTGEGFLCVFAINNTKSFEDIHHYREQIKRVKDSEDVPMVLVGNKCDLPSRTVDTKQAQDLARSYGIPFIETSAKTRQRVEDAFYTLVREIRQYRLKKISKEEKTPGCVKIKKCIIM

| Target | log2 fold change [1] | log2 fold change [2] | log2 fold change [3] | log2 fold change [4] | log2 fold change [5] | log2 fold change [6] | log2 fold change [7] | log2 fold change [8] | log2 fold change [9] | log2 fold change [10] |
| --- | --- | --- | --- | --- | --- | --- | --- | --- | --- | --- |
| MAP4 (UniProt P27816) | -0.002 | 0.022 | -0.029 | 0.028 | -0.034 | -0.027 | -0.019 | -0.003 | -0.002 | -0.078 |
| METAP1D (UniProt Q6UB28) | 0.342 (active) | -0.097 | 0.054 | 0.079 | -0.085 | 0.021 | -0.029 | -0.035 | -0.062 |  |
| IKZF1 (UniProt Q13422) | -0.045 | -0.136 | 0.004 | 0.037 | -0.019 | 0.01 | 0.128 | 0.039 | -0.041 | 0.026 |
| IRF3 (UniProt Q14653) | -0.075 | -0.141 | 0.021 | -0.073 | -0.085 | -0.08 | 0.011 | 0.023 | -0.003 | 0.053 |
| MIER1 isoform 12 (UniProt Q8N108) | -0.041 | -0.067 | -0.015 | -0.04 | -0.023 | -0.039 | -0.001 | 0.014 | 0.011 | -0.066 |
| LPGAT1 (UniProt Q92604) | 0.124 | -0.021 | 0.001 | -0.098 | 0.032 | -0.082 | -0.059 | 0.12 | 0.15 |  |
| MICU2 (UniProt Q8IYU8) | 0.067 | -0.089 | -0.142 | 0.022 | -0.067 | -0.21 | 0.038 | -0.031 | -0.031 | 0.005 |
| IMMT isoform 4 (UniProt Q16891) | -0.008 | -0.122 | -0.007 | -0.082 | -0.049 | -0.146 | -0.005 | 0.013 | -0.047 | 0.005 |
| LNPEP (UniProt Q9UIQ6) | 0.001 | -0.014 | -0.03 | -0.014 | -0.01 | 0.016 | 0.01 | 0.058 | 0.003 | 0.04 |
| LUC7L (UniProt Q9NQ29) | -0.094 | 0.178 | -0.013 | 0.052 | -0.07 | 0.024 | -0.104 | 0.017 | 0.007 | 0.092 |
| IRF2BPL (UniProt Q9H1B7) | 0.283 | -0.025 | 0.029 | 0.033 | 0.058 | 0.015 | -0.016 | -0.027 | -0.015 | 0.071 |
| LRBA (UniProt P50851) | -0.004 | -0.06 | 0.002 | -0.113 | -0.017 | 0.029 | -0.008 | 0.031 | 0.009 | -0.015 |
| MGST3 (UniProt O14880) | -0.021 | -0.035 | -0.005 | 0.012 | 0.008 | 0.001 | 0.002 | 0.018 | -0.009 | 0.004 |
| KIF11 (UniProt P52732) | -0.004 | 1.1 (active) | 0.074 | 0.026 | 0.011 | 0.043 | -0.002 | -0.063 | -0.018 | 0.046 |
| KNTC1 (UniProt P50748) | 0.03 | -0.008 | 0 | -0.082 | -0.035 | 0.036 | 0.175 | -0.037 | 0.008 | 0.007 |
| KDM3B (UniProt Q7LBC6) | 0.01 | 0.001 | 0.033 | -0.026 | 0.021 | 0.065 | 0.008 | -0.029 | -0.014 | 0.012 |
| KDM1A isoform 2 (UniProt O60341) | 0.019 | 0.004 | -0.009 | -0.03 | -0.055 | 0.07 | 0.022 | -0.036 | 0.068 | -0.008 |
| LIMD1 (UniProt Q9UGP4) | 0.027 | -0.007 | 0.028 | 0.028 | -0.059 | 0 | -0.078 | -0.01 | 0.06 | -0.043 |
| LUZP1 (UniProt Q86V48) | -0.08 | 0.552 (active) | -0.059 | 0.03 | -0.081 | -0.036 | 0.051 | -0.117 | 0.041 | 0.07 |
| KSR1 (UniProt Q8IVT5) | 0.015 | 0.033 | 0.016 | 0.034 | 0.123 | -0.329 | -0.028 | 0.126 | 0.087 | 0.176 |
| L2HGDH (UniProt Q9H9P8) | 0.096 | -0.121 | 0.07 | -0.037 | -0.019 | -0.034 | -0.01 | 0.041 | -0.069 | 0.115 |
| MIA2 (UniProt Q96PC5) | -0.017 | 0.121 | 0.037 | -0.017 | 0.069 | 0.027 | 0.034 | -0.109 | 0.029 | -0.019 |
| LONP2 (UniProt Q86WA8) | -0.002 | -0.019 | -0.02 | -0.177 | -0.115 | 0.375 | 0.129 | 0.015 | 0.1 | -0.041 |
| ITPRIP (UniProt Q8IWB1) | -0.042 | -0.022 | -0.024 | 0.014 | 0.012 | -0.021 | 0.018 | -0.043 | -0.038 | 0.049 |
| KIFBP (UniProt Q96EK5) | 0.058 | -0.095 | 0.074 | -0.09 | 0.106 | -0.028 | 0.01 | 0.01 | -0.049 | -0.071 |
| KRAS isoform 2 (UniProt P01116) | 0.01 | 0.005 | -0.033 | 0.099 | 0.029 | 0.037 | 0.015 | 0.033 | -0.009 | 0.046 |
| MAPK12 (UniProt P53778) | 0.066 | -0.062 | 0.026 | -0.072 | -0.115 | 0.084 | -0.269 | 0.093 | -0.056 | 0.062 |
| MAP2K7 isoform 4 (UniProt O14733) | -0.018 | -0.029 | -0.042 | -0.003 | -0.029 | 0.019 | -0.027 | 0.048 | -0.016 | 0.137 |
| LEO1 (UniProt Q8WVC0) | -0.038 | 0.021 | 0.175 | 0.023 | -0.08 | -0.035 | 0.009 | -0.034 | -0.032 | 0.009 |
| KPNA4 (UniProt O00629) | 0.017 | -0.028 | 0.015 | -0.068 | -0.026 | -0.091 | 0.041 | 0.044 | -0.017 | -0.025 |
